# In PubChem BioAssay (NCATS):
# Inconclusive results are not listed. Some of the results follow. Entries that show only a call come without a potency. Activity calls are given as the source filed them. Unless noted, calls come from the whole dose curve; as a rule, active = well fitted curve in the direction sought with a large enough effect; inconclusive = small, poorly fitted or top-dose-only effect, or another doubt; inactive = no such curve, though single readings can be large; an effect the other way counts as inactive or inconclusive.
# What was measured:
# [1] = molecular target: Mitogen-activated protein kinase 10 (Mus musculus) (UniProt Q61831); test: JNK3 AlphaScreen Assay (AID 530; active = well fitted curve in either direction with a large enough effect, not every such curve was filed as active;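 note: kinase came from lysate of stimulated human HepG2 cells; signal reports phosphorylation of biotinylated GST-cJun 1-79 at Ser73 with 10 µM ATP; series mostly up to about 57 µM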)
# Outline: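 Room-temperature AlphaScreen kinase assay; pre-activated HepG2 lysate as JNK3 source, biotin-GST-cJun(1-79) substrate, 10 uM ATP, compound 15 min preincubation.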
# [2] = molecular target: Cytochrome P450 3A4 (Homo sapiens) (UniProt P08684); test: qHTS Assay for Activators of Cytochrome P450 3A4 (AID 885); note: nearly all actives have a fitted effect of over 65% in size
# Sequence of Cytochrome P450 3A4 (Homo sapiens) (P08684 whole entry, looked up): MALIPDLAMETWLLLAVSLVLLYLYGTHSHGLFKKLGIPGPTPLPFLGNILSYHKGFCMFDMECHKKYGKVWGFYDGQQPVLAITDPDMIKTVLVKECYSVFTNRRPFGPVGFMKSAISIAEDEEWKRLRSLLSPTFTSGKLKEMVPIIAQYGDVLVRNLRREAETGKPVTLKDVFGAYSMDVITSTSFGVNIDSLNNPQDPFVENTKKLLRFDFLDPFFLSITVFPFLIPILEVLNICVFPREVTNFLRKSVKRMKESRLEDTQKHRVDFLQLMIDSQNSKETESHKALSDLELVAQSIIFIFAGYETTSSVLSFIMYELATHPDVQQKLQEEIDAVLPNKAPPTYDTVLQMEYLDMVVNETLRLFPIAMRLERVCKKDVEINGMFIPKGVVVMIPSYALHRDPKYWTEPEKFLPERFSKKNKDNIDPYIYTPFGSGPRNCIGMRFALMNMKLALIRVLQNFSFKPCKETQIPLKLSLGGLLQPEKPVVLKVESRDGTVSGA
# Outline: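 Human CYP3A4 (20 nM) with Luciferin-PPXE at 25 uM (its KM) in 200 mM KPO4; 10 min compound preincubation, then NADPH regeneration and 60 min reaction at RT. Luciferin read by luminescence; normalized to 57 uM ketoconazole full inhibition.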
# [3] = molecular target: Cytochrome P450 3A4 (Homo sapiens) (UniProt P08684); test: qHTS Assay for Inhibitors and Substrates of Cytochrome P450 3A4 (AID 884); note: potency is the fitted concentration of half-maximal effect; nearly all actives have a fitted effect of over 50% in size
# Outline: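 20 nM human CYP3A4 with 25 uM Luciferin-PPXE (at KM) in 200 mM KPO4, preincubated 10 min with compound; NADPH regeneration started a 60 min RT reaction. Luciferin detected by luminescence, normalized to 57 uM ketoconazole as full inhibition.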
# [4] = molecular target: DNA dC->dU-editing enzyme APOBEC-3G (Homo sapiens) (UniProt Q9HC16); test: qHTS for inhibitors of Vif-A3G interactions: Validation (AID 588379)
# Sequence of DNA dC->dU-editing enzyme APOBEC-3G (Homo sapiens) (Q9HC16 whole entry, looked up): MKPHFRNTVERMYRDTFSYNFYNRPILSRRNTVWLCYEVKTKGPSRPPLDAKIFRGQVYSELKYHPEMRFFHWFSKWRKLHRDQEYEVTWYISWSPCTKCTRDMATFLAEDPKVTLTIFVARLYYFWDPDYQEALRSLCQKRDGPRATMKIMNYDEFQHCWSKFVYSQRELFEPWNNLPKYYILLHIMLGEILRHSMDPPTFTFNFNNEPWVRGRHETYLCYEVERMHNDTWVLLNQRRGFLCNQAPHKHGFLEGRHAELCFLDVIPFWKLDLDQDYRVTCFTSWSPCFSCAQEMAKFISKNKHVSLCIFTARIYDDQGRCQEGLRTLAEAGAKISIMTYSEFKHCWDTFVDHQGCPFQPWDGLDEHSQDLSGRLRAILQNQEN
# Outline: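 HeLa cells stably expressing Vif and A3G-eYFP, 700 cells/well, incubated overnight at 37 deg C, then exposed to compound overnight at 37 deg C. Inhibition of Vif-mediated degradation read as increased yellow fluorescence (Ex 488/Em 500-530) by laser-scanning cytometry.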
# [5] = molecular target: Lethal(3)malignant brain tumor-like protein 1 (Homo sapiens) (UniProt Q9Y468); test: qHTS Assay for the Inhibitors of L3MBTL1: Hit Validation (AID 540279); conditions: L3MBTL1 methyl-lysine binding inhibition, biochemical qHTS; note: potency is the fitted concentration of half-maximal effect; nearly all actives have a fitted effect of over 70% in size
# Sequence of Lethal(3)malignant brain tumor-like protein 1 (Homo sapiens) (Q9Y468 whole entry, looked up): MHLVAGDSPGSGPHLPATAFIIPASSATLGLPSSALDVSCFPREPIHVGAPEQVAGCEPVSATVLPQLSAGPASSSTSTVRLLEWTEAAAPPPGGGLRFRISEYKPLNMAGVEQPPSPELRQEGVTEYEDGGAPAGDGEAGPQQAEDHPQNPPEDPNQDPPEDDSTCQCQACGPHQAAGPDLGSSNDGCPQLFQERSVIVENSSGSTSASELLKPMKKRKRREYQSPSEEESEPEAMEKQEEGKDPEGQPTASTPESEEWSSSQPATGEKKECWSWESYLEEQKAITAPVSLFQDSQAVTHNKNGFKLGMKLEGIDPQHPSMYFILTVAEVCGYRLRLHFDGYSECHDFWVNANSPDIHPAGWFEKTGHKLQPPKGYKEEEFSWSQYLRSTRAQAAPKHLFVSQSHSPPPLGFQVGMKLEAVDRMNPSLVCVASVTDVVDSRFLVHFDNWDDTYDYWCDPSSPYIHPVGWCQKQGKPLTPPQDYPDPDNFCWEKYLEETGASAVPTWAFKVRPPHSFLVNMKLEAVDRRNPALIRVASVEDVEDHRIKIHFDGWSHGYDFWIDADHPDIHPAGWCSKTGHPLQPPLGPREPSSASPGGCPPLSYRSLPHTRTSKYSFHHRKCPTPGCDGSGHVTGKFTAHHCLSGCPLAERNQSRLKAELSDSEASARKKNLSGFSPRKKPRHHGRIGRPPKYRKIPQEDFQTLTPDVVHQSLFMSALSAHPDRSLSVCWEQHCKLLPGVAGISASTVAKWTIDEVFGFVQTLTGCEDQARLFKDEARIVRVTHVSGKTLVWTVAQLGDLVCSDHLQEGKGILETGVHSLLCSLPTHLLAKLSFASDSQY
# Outline: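 AlphaScreen displacement: 50 nM L3MBTL1 bound to 75 nM biotin-H3K9me1 peptide for 30 min, compound added for 30 min at room temperature, then beads at 10 ug/mL final for 30 min in the dark. Cefsulodin titration served as intraplate control.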
# [6] = qHTS Assay for the Inhibitors of L3MBTL1: Hit Validationin AlphaScreen Counterscreen (AID 602224)
# Outline: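 Using a biotin-His6 bridge (1 nM) between streptavidin donor and Ni-chelate acceptor beads at 10 ug/mL each, hit compounds were checked for assay-technology artifacts; activity here flags false positives from the primary screen.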
# [7] = molecular target: DNA polymerase iota (Homo sapiens) (UniProt Q9UNA4); test: qHTS for Inhibitors of Polymerase Iota: Confirmatory Assay for Cherry-picked Compounds (AID 720496); conditions: Pol iota primer extension, TAMRA/BHQ fluorescence; note: potency is the fitted concentration of half-maximal effect
# Sequence of DNA polymerase iota (Homo sapiens) (Q9UNA4 whole entry, looked up): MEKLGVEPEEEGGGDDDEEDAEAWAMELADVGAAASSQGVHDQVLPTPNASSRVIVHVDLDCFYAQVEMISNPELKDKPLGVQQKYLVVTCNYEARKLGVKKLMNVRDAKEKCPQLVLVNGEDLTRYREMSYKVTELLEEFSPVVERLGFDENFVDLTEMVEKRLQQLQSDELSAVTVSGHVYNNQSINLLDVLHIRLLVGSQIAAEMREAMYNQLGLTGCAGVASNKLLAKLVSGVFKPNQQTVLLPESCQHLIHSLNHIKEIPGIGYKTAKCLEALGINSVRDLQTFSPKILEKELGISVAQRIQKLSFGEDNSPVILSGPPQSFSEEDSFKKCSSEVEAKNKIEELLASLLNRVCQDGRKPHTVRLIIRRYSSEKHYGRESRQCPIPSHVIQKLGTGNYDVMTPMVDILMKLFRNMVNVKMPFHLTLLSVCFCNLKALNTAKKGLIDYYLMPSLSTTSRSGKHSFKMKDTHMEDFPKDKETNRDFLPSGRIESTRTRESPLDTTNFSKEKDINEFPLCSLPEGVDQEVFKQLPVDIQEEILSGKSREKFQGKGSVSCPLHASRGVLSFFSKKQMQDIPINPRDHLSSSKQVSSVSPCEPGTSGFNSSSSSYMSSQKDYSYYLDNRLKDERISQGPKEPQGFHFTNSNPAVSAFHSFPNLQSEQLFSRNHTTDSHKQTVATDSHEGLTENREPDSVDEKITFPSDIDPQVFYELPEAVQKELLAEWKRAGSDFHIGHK
# Outline: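 Human Pol iota (10 nM) was preincubated 15 min at room temperature with compound, then started with 50 nM TAMRA/BHQ-2 quenched primer-template substrate. Fluorescence (ex 525/em 598 nm) was read at 0 and 10 min.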
# [8] = molecular target: Bifunctional 3'-5' exonuclease/ATP-dependent helicase WRN (Homo sapiens) (UniProt Q14191); test: qHTS for Inhibitors of WRN Helicase: Confirmatory Assay for Cherry-picked Compounds. (AID 720497); note: potency is the fitted concentration of half-maximal effect; nearly all actives have a fitted effect of over 65% in size
# Sequence of Bifunctional 3'-5' exonuclease/ATP-dependent helicase WRN (Homo sapiens) (Q14191 whole entry, looked up): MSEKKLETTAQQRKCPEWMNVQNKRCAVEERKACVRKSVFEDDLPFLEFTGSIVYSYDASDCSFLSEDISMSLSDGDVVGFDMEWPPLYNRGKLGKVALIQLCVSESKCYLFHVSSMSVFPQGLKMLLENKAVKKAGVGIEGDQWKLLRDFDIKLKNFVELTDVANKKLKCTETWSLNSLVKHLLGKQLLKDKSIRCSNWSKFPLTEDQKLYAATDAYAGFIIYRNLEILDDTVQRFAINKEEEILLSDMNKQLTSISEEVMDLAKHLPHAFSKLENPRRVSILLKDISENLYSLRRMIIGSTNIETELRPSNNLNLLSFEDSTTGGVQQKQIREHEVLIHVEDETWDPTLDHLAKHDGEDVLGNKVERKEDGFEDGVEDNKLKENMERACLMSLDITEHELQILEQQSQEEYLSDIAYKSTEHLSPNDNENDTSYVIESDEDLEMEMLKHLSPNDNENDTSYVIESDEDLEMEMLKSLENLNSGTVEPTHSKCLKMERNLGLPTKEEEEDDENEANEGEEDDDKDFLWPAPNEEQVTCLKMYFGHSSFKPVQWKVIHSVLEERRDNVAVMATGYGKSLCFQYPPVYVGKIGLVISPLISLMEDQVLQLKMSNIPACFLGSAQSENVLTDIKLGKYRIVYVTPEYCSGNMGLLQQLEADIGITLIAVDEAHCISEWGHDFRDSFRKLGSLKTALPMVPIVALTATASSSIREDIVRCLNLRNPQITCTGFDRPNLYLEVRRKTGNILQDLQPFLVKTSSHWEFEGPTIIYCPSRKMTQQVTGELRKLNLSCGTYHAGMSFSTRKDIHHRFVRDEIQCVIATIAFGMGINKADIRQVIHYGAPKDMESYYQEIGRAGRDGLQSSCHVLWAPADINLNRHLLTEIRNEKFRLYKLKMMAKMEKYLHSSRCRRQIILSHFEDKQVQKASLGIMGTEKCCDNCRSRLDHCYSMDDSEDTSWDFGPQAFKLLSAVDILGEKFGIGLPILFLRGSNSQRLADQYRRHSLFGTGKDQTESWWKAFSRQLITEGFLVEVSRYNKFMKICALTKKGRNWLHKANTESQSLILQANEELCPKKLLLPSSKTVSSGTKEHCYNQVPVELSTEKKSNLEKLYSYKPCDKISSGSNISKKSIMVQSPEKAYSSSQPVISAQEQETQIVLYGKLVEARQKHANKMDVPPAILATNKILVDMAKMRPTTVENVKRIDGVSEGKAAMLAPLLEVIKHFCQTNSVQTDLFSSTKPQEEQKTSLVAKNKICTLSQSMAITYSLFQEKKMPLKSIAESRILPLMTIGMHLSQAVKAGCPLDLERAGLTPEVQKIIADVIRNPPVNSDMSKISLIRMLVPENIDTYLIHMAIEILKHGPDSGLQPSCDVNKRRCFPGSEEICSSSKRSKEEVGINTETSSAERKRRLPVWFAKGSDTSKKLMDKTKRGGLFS
# Outline: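 WRN (20 nM) was preincubated 15 min at RT with compound, then started with 100 nM forked duplex oligonucleotide and 2 mM ATP. Unwinding was read kinetically by red fluorescence (ex 525/em 598 nm), normalized to enzyme-free and uninhibited controls.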
# [9] = molecular target: DNA polymerase eta (Homo sapiens) (UniProt Q9Y253); test: qHTS for Inhibitors of Polymerase Eta: Confirmatory Assay for Cherry-picked Compounds (AID 720502); conditions: Pol eta primer extension, TAMRA/BHQ fluorescence, 10 min; note: potency is the fitted concentration of half-maximal effect
# Sequence of DNA polymerase eta (Homo sapiens) (Q9Y253 whole entry, looked up): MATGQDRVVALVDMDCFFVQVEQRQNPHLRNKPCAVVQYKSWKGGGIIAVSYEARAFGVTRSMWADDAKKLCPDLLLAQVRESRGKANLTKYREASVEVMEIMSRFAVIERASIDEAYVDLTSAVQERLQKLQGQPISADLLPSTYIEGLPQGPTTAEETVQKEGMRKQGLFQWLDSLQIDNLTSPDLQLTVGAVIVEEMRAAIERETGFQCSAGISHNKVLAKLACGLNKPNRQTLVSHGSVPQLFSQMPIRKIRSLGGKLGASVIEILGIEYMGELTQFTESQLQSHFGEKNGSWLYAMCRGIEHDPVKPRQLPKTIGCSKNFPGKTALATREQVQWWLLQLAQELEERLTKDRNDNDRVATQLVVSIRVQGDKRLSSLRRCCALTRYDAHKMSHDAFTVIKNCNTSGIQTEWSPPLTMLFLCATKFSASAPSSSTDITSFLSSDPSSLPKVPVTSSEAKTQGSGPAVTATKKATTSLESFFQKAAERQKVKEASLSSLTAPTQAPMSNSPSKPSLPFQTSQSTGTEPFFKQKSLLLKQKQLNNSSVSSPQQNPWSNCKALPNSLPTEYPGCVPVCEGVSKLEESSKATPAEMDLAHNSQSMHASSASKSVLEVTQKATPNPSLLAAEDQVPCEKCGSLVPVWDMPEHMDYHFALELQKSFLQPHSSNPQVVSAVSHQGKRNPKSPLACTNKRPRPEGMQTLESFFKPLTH
# Outline: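 Quenched-fluorescence replication assay: 10 nM Pol eta, 50 nM substrate final, 15 min compound preincubation at room temperature, 10 min kinetic reaction read at 525/598 nm.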
smiles,measurement,setting,value
CC(=O)N1[C@H](C)C=C[C@]1(Cc1ccccc1)C(=O)NCCc1c[nH]c2ccccc12,outcome,[1],inactive
same,Potency,[2],inactive
COC(=O)C1(C)C=CC2(CCCCC2)N1C(C)=O (centres undefined),outcome,[1],inactive
same,Potency,[2],inactive
COC(=O)N1CC=CC1(C)C(=O)NCc1ccc(C)o1 (centres undefined),outcome,[1],inactive
same,Potency,[2],inactive
CC(=O)N1[C@H](Cc2ccccc2)C=C[C@]1(C)C(=O)NCc1cc(F)cc(C(F)(F)F)c1,outcome,[1],inactive
same,Potency,[3],6.31 µM (active)
same,Potency,[2],inactive
COC(=O)C1(C)C=CC2(CCCCC2)N1C(=O)c1ccccc1 (centres undefined),outcome,[1],inactive
same,Potency,[2],inactive
COC(=O)[C@H](Cc1ccccc1)NC(=O)[C@H]1C[C@@H]1[C@H](NC(=O)OCc1ccccc1)c1ccccc1,outcome,[1],inactive
same,Potency,[3],7.94 µM (active)
same,Potency,[2],inactive
COCCNC(=O)C1(CC(C)C)C=CCN1C(=O)c1ccccc1 (centres undefined),outcome,[1],inactive
same,Potency,[2],inactive
COC(=O)N1[C@H](Cc2ccccc2)C=C[C@]1(C)C(=O)NCc1ccccn1,outcome,[1],inactive
same,Potency,[3],7.94 µM (active)
same,Potency,[2],inactive
COCCNC(=O)C1(CC(C)C)C=CCN1C(=O)OC (centres undefined),outcome,[1],inactive
same,Potency,[2],inactive
COC(=O)c1ccc(C(NC(=O)OCc2ccccc2)/C(=C/[C@@H](C)C(=O)Nc2ccc(OC)cc2)c2cccnc2)cc1 (some centres undefined),outcome,[1],inactive
same,Potency,[3],1 µM (active)
same,Potency,[2],inactive
COC(=O)c1ccc(C(NC(=O)OCc2ccccc2)/C(=C/[C@@H](C)C(=O)NCc2cccnc2)c2cccnc2)cc1 (some centres undefined),outcome,[1],inactive
same,Potency,[3],1 µM (active)
same,Potency,[2],inactive
CNC(=O)[C@@H]1C[C@H]1[C@@H](NC(=O)CNC(=O)OCc1ccccc1)c1ccccc1,outcome,[1],inactive
same,Potency,[2],inactive
CC(C)NC(=O)[C@H]1C[C@@H]1[C@H](NC(=O)OCc1ccccc1)c1ccccc1,outcome,[1],inactive
same,Potency,[2],inactive
COC(=O)[C@@]1(C)C=C[C@@H](Cc2ccccc2)N1C(=O)c1ccccc1,outcome,[1],inactive
same,Potency,[2],inactive
CNC(=O)C1(C)C=CC2(CCCCC2)N1C(=O)OC (centres undefined),outcome,[1],inactive
same,Potency,[2],inactive
COc1ccc(CNC(=O)C(C)Cc2ccccc2)cc1O (centres undefined),outcome,[1],inactive
same,Potency,[2],inactive
CC(=O)N1CC=CC1(C)C(=O)NCC1CC1 (centres undefined),outcome,[1],inactive
same,Potency,[2],inactive
COC(=O)CCCCCN1C(=O)NC(c2ccccc2)C(C(=O)OCc2ccccc2)=C1C (centres undefined),outcome,[1],inactive
same,Potency,[2],inactive
C[C@H](CCC(=O)O)[C@H]1CC[C@@H]2[C@H]3CC[C@H]4C[C@H](O)CC[C@]4(C)[C@@H]3CC[C@@]21C,Potency,[4],inactive
CC(=O)N1[C@H](C)C=C[C@]1(Cc1ccccc1)C(=O)O,outcome,[1],inactive
same,Potency,[2],inactive
CC(C)c1ccc2c(c1)CC[C@@H]1[C@@](C)(CN)CCC[C@]21C,Potency,[4],inactive
CC(C)(C)OC(=O)NCCCCCNC(=O)c1[nH]cnc1C(=O)Nc1nccs1,Potency,[5],7.52 µM (active)
same,outcome,[6],inactive
C=C(CO)C1Cc2c(ccc3c2OC2COc4cc(OC)c(OC)cc4C2C3=O)O1 (centres undefined),Potency,[4],inactive
CC(=O)N1CC=CC1(CC(C)C)C(=O)NCc1ccccn1 (centres undefined),outcome,[1],inactive
same,Potency,[2],inactive
COC(=O)CNC(=O)[C@@]1(C)C=C[C@@H](Cc2ccccc2)N1C(C)=O,outcome,[1],inactive
same,Potency,[2],inactive
Oc1ccc(N=Nc2nccs2)c(O)c1,Potency,[5],16.8 µM (active)
same,outcome,[6],inactive
C[C@H]1[C@H](C)CC[C@]2(C(=O)O)CC[C@]3(C)C(=CCC4[C@@]5(C)CC[C@H](O)C(C)(C)[C@@H]5CC[C@]43C)[C@H]12 (some centres undefined),Potency,[4],inactive
CC1=CC(=O)C2=C(C)CCC3C(C)C(=O)OC3C12 (centres undefined),Potency,[4],inactive
COc1cccc2c(C)c(C(=O)O)[nH]c12,Potency,[5],5.97 µM (active)
same,outcome,[6],inactive
Cn1c2ccccc2c(=O)c2c(=O)n(Cc3ccco3)c(COc3ccccc3)nc21,Potency,[5],7.52 µM (active)
same,outcome,[6],inactive
same,Potency,[7],75.2 µM (active)
COCCNC(=O)[C@@]1(Cc2ccccc2)C=C[C@@H](C)N1C(C)=O,outcome,[1],inactive
same,Potency,[2],inactive
COC(=O)N1[C@H](C)C=C[C@]1(Cc1ccccc1)C(=O)NCc1ccccn1,outcome,[1],inactive
same,Potency,[2],inactive
C=C[C@@H]1CN2CC[C@@H]1C[C@@H]2[C@@H](O)c1ccnc2ccc(OC)cc12,Potency,[4],inactive
COC(=O)N1[C@H](C)C=C[C@]1(Cc1ccccc1)C(=O)NCc1ccc(C)o1,outcome,[1],inactive
same,Potency,[2],inactive
CCCCNC(=O)C(c1ccc(OCC(=O)OC)c(C(=O)OC)c1)N(CCC1=CCCCC1)C(=O)CCCCCN1C(=O)NC(c2ccc(-c3ccccc3)cc2)C(C(=O)OCc2ccccc2)=C1C (centres undefined),outcome,[1],inactive
same,Potency,[2],inactive
CSc1nnc(SCc2nc3sc(C(=O)O)c(C)c3c(=O)[nH]2)s1,Potency,[5],0.532 µM (active)
same,Potency,[7],18.9 µM (active)
same,Potency,[8],13.6 µM (active)
same,Potency,[9],5.36 µM (active)
COC(=O)[C@@]1(C)C[C@@H]1[C@@H](NC(=O)[C@@]1(C)C[C@@H]1[C@@H](NC(=O)[C@@]1(C)C[C@@H]1[C@@H](NC(=O)[C@@]1(C)C[C@@H]1[C@@H](NC(=O)OCc1ccccc1)c1ccccc1)c1ccccc1)c1ccccc1)c1ccccc1,outcome,[1],inactive
same,Potency,[2],inactive
CC[C@]12CCCN3CCc4c(n(c5ccccc45)C(=O)C1)[C@H]32,Potency,[4],inactive
CC(=O)N1CC=CC1(CC(C)C)C(=O)NCC1CC1 (centres undefined),outcome,[1],inactive
same,Potency,[2],inactive
